# Results published in PubChem BioAssay (EPA / NIEHS).
# Values joined by “and” are separate entries in the source; they are usually repeats but may differ in a detail not shown here. Identical values can stand only once. Active and inactive are the calls of the source. Rule for the calls: active = hit-call score of the fitted dose curve at least 0.9, where 1 is the maximum; inactive = score below 0.9.
# System: TTR (gene 7276)
# Test: CCTE_GLTED_hTTR_0.125uM: CCTE's human Transthyretin (hTTR) Inhibition Assay, with 0.125uM TTR, Great Lakes Toxicology and Ecology Division (GLTED) Lab (AID 2284431)
# Description: CCTE_GLTED_hTTR is a cell-free, single-readout assay designed to test the chemicals' ability to displace T4 from the human transthyretin (TTR) protein. TTR (at 0.125uM or 0.5uM) is incubated in presence of test chemical for 2 hours during which disrupting chemicals displace ANSA from the TTR protein. Results read fluorescence at 380 excitation and 475 emission.CCTE_GLTED_hTTR_0.125uM is the assay component measured from the CCTE_GLTED_hTTR assay. It is designed to make measurements of fluorescent polarization, using a form of binding reporter, as detected with Fluorescence signals by Fluorescence technology.Data from the assay component CCTE_GLTED_hTTR_0.125uM was analyzed at the assay endpoint CCTE_GLTED_hTTR_0.125uM in the positive analysis fitting direction relative to DMSO as the negative control and baseline of activity. Using a type of binding reporter, loss-of-signal activity can be used to understand a chemical's ability to displace T4 from transthyretin. To generalize the intended target to other relatable targets, this assay endpoint is annotated to the 'transporter' intended target family, where the subfamily is 'hormone carrier protein'.
# Human transthyretin (TTR) assay, developed at Great Lakes Toxicology and Ecology Division (GLTED) within the EPA's Center for Computational Toxicology and Exposure (CCTE), is designed to test the chemicals' ability to displace T4 from the TTR protein. TTR (0.125uM) is incubated in presence of test chemical for 2 hours during which disrupting chemicals displace ANSA from the TTR protein. Results read fluorescence at 380 excitation and 475 emission.
row,SMILES,AC50
1,CC(C)(c1ccccc1)c1ccc(O)c(C(C)(C)c2ccccc2)c1,0.241 µM (active)
2,O=C1C(Cl)=C(Cl)C(=O)c2ccccc21,3.67 µM (active)
3,CCCCCCCCc1ccc(O)cc1,1.2 µM (active)
4,O=C(O)C(F)(F)C(F)(F)C(F)(F)C(F)(F)C(F)(F)C(F)(F)C(F)(F)C(F)(F)C(F)(F)C(F)(F)F,0.783 µM (active)
5,CCC(C)(C)c1ccc(O)c(C(C)(C)CC)c1,3.18 µM (active)
6,ClC(Cl)=C(Cl)C(Cl)=C(Cl)Cl,9.92 µM (active)
7,O=C(O)C(F)(F)C(F)(F)C(F)(F)C(F)(F)C(F)(F)C(F)(F)F,0.236 µM (active)
8,CC(C)(C)CC(C)(C)c1ccc(O)cc1,13.1 µM (active)
9,CCOP(=S)(OCC)SCSP(=S)(OCC)OCC,1.57 µM (active)
10,O=[N+]([O-])c1ccc(O)c([N+](=O)[O-])c1,0.155 µM (active)
11,Oc1ccc(-c2ccccc2)cc1,2.83 µM (active)
12,COP(=O)(OC)O/C(=C\Cl)c1cc(Cl)c(Cl)cc1Cl,1.18 µM (active)
13,COc1cc(-c2ccc(N)c(OC)c2)ccc1N,104 nM (active) and 2.64 µM (active)
14,COP(=S)(OC)Oc1ccc(Sc2ccc(OP(=S)(OC)OC)cc2)cc1,0.537 µM (active)
15,CCOP(=S)(OCC)Oc1nc(Cl)c(Cl)cc1Cl,0.376 µM (active)
